“And” between values parts separate entries of the source, which are not always exact repeats. Equal entries are not always repeated. The panel holds about 83,000 compounds, 20% with a hit somewhere; the sample as a whole holds those more often.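 Step 1: grow cells in 96-well plates. Step 2: add test compound at a single concentration. Step 3: incubate 48 h. Step 4: record percent growth.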 The source made the active and inactive calls. The calls were made as follows: active = growth percent below 10; inactive = the rest.
test system: TK-10 renal; assay: NCI-60 one-dose screen, 48 h (100 = growth as untreated, 0 = no growth, -100 = all killed); details: 10 µM unless noted

Structure (SMILES) | growth
C=C1C(=O)OC2CC1C(OC(=O)/C=C/c1ccccc1)C/C(C)=C/CC/C(C)=C/CCC2(C)O (stereo unspecified) | -99.2% [100 µM] (active) and -83.5% [100 µM] (active)
COc1ccc2c(c1)C(OC)C1c3c(cc4c(c3-2)OCO4)CCN1C (stereo unspecified) | -18.2% [100 µM] (active) and -91.5% [100 µM] (active)
CCOC(=O)COc1cc(-c2ccccc2F)nc2cc3c(cc12)OCO3 | 126% [100 µM] (inactive) and 78.4% [100 µM] (inactive)
Cn1c(COC(=O)NC2CCCCC2)c(COC(=O)NC2CCCCC2)c2ccc3cc(Cl)c(Cl)cc3c21 | -93.7% [100 µM] (active)
COC(=O)[C@]1(C)CCC[C@@]2(C)[C@@H]3C[C@@H]4[C@H]5C[C@@]3(CC[C@@H]21)C[C@@]45C | -88.2% [100 µM] (active) and -65.7% [100 µM] (active)
O=Cc1ccc(-c2ccc(-c3ccc(CO)s3)o2)s1 | -35% [100 µM] (active) and -93.3% [100 µM] (active)
